Viability data for 30 molecules are collected here from PubChem BioAssay AID1004 (SRMLSC, 2008).

The source made the active and inactive calls.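 How the source made its calls: active means viability at 10 µM of 29.74% or lower, 3 SD below the compound median; inactive means the rest.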

In general, viability refers to a read-out of living cells in per cent, often relative to untreated cells.

The test in a line: viability of HCT116 lacking mutant beta-catenin – cell-based, DP diverse set, validation, pilot screen (AID 1004). The following applies: HCT116 (mutant beta-catenin deleted) viability, CellTiter-Glo, 60 h; at 10 µM; hits give low values.
For the molecule `COc1c(C)c2c(c(O)c1C/C=C(\C)CCC(=O)O)C(=O)OC2`, the viability was 49.1% (inactive).
With `C/C=C1/C2C=C(C)CC1(N)c1ccc(=O)[nH]c1C2` (stereo not given), the viability was 106% (inactive).
`C[C@@]12C=Cc3occc3C1CC[C@@]13C[C@@H](CCC12)[C@@](O)(CO)C3` (stereo not given in full): the viability is 94.3% (inactive).
For `NCCNS(=O)(=O)c1cccc2c(Cl)cccc12`, the viability is 95.7% (inactive).
The value for `COC(=O)C1=C(C)NC(C)=C(C(=O)OCCNCc2ccccc2)C1c1cccc([N+](=O)[O-])c1` (stereo not given) was 79.3% (inactive).
Then `CC1(C)OC2CC(=O)OCC23C1CC(=O)C1(C)C3CC[C@@]2(C)[C@H](c3ccoc3)OC(=O)C3OC312` (stereo not given in full), with 93% (inactive); and `CC(=O)[C@H]1[C@H](C#N)CC2C3CC=C4C[C@@H](O)CCC4(C)C3CCC21C` (stereo not given in full), with 98.1% (inactive).
The value for `C=C1OC(CO)(n2cnc3c(N)ncnc32)C(O)C1O` (stereo not given) was 95.1% (inactive); that for `COc1ccc2c(c1)c(CC(=O)O)c(C)n2C(=O)c1ccc(Cl)cc1` was 101% (inactive).
As for `C[C@]12CCC(=O)C=C1CC[C@@H]1[C@@H]2[C@@H](O)C[C@@]2(C)[C@H]1CC[C@]2(O)C(=O)CO`, the viability is 98.9% (inactive).
The value for `COc1ccc(Cl)cc1C(=O)NCCc1ccc(S(=O)(=O)NC(=O)NC2CCCCC2)cc1` was 97% (inactive); that for `Cc1c2oc3c(C)ccc(C(=O)N[C@@H]4C(=O)N[C@H](C(C)C)C(=O)N5CCC[C@H]5C(=O)N(C)CC(=O)N(C)[C@@H](C(C)C)C(=O)O[C@@H]4C)c3nc-2c(C(=O)N[C@@H]2C(=O)N[C@H](C(C)C)C(=O)N3CCC[C@H]3C(=O)N(C)CC(=O)N(C)[C@@H](C(C)C)C(=O)O[C@@H]2C)c(N)c1=O` was 26% (active); that for `CC[C@@]1([C@@H]2O[C@@H]([C@H]3O[C@@](O)(CO)[C@H](C)C[C@@H]3C)C[C@@H]2C)CC[C@H]([C@]2(C)CC[C@]3(C[C@H](O)[C@@H](C)[C@@H]([C@@H](C)[C@@H](OC)C(C)C(=O)O)O3)O2)O1` (stereo not given in full) was 93% (inactive).
The value for `C=C1CC[C@H](O)C/C1=C/C=C1\CCC[C@]2(C)[C@@H]([C@H](C)CCCC(C)C)CC[C@@H]12` was 104% (inactive); that for `CO/N=C(\C(=O)N[C@@H]1C(=O)N2C(C(=O)O)=C(COC(C)=O)CS[C@H]12)c1csc(N)n1` was 96.4% (inactive).
Regarding `O=c1c(O)c(-c2ccc(O)c(O)c2)oc2cc(O)cc(O)c12`, the viability is 93% (inactive).
The value for `COc1ccc2cc1Oc1ccc(cc1)C[C@H]1c3c(cc4c(c3Oc3cc5c(cc3OC)CCN(C)[C@@H]5C2)OCO4)CCN1C` was 66.6% (inactive).
Turning to `O=c1c2ccccc2nc2n1CCc1c-2[nH]c2ccccc12`, the viability was 90.5% (inactive).
The value for `C=C1C(=O)[C@]23[C@H](O)[C@H]1CC[C@H]2[C@@]12COC3(O)[C@H](O)[C@@H]1C(C)(C)CC[C@@H]2O` was 88% (inactive); that for `CC(C)=CCC/C(C)=C/COc1ccc2ccc(=O)oc2c1` was 96.8% (inactive); that for `CC(=O)N[C@H]1C(O[C@@H]2O[C@H](C[C@@H](O)[C@H]3O[C@@H](N4CCC(=O)NC4=O)[C@H](O)[C@@H]3O)[C@H](O)[C@H](O)[C@H]2NC(=O)/C=C/CCCCCCCCCCC(C)C)OC(CO)[C@@H](O)[C@@H]1O` (stereo not given in full) was 55.1% (inactive).
Then `C=C(CCC12O[C@H](C(=O)O)[C@@](O)(C(=O)O)[C@](C(=O)O)(O1)[C@H](OC(=O)/C=C/[C@@H](C)C[C@@H](C)CC)[C@H]2O)[C@@H](OC(C)=O)[C@H](C)Cc1ccccc1`, with 100% (inactive); and `COc1ccc(CCN2CCC(Nc3nc4ccccc4n3Cc3ccc(F)cc3)CC2)cc1`, with 44.6% (inactive); and `C[C@@H]1CC2C3CCC4=CC(=O)C=CC4(C)[C@@]3(F)[C@@H](O)CC2(C)[C@@]1(O)C(=O)CO` (stereo not given in full), with 99.5% (inactive).
On to `C=C(C)C1CC=C(C)C(O)C1` (stereo not given), for which the viability is 94.9% (inactive).
Then `CCC(C)CCCCC(=O)N[C@@H](CCN)C(=O)N[C@H](C(=O)N[C@@H](CCN)C(=O)N[C@H]1CCNC(=O)C([C@@H](C)O)NC(=O)[C@@H](CCN)NC(=O)[C@H](CCN)NC(=O)[C@H](CC(C)C)NC(=O)[C@@H](CC(C)C)NC(=O)[C@H](CCN)NC1=O)[C@@H](C)O` (stereo not given in full), with 94.3% (inactive); and `CCCC[C@@H](C=O)NC(=O)[C@H](CC(C)C)NC(=O)[C@H](CC(C)C)NC(C)=O`, with 8.45% (active).
In the case of `Nc1c(N=Nc2ccc(-c3ccc(N=Nc4cc(S(=O)(=O)O)c5ccccc5c4N)cc3)cc2)cc(S(=O)(=O)O)c2ccccc12`, the viability is 83% (inactive).
Then `COc1ccc2cc3[n+](cc2c1OC)CCc1cc2c(cc1-3)OCO2`, with 99.8% (inactive); and `O=c1c(-c2ccc(O)cc2)coc2cc(O)cc(O)c12`, with 96.7% (inactive).
